Test systems include RPMI-8226 leukemia; OVCAR-8 ovarian; OVCAR-5 ovarian; OVCAR-4 ovarian; SK-OV-3 ovarian; IGROV1 ovarian; OVCAR-3 ovarian; HS 578T breast; NCI/ADR-RES ovarian; T-47D breast.
Holding throughout (test): NCI-60 one-dose screen, 48 h (100 = growth as untreated, 0 = no growth, -100 = all killed)
What all share (conditions): 10 µM unless noted

The structures appear in SMILES notation. The panel holds about 83,000 compounds, 20% with a hit somewhere; the sample as a whole holds those more often.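 Results are percent growth after 48 hours of single-concentration exposure. 100 means growth as in untreated cells, lower positive values show inhibition; negative values down to -100 show cell death.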 Values without a mark were called inactive. Active and inactive are the calls of the source. The calls were made as follows: active = growth percent below 10; inactive = the rest.

For the compound `C=C1C(=O)O[C@H]2[C@H]1CC/C(COC(=O)CCC(=O)OC/C1=C/CC[C@@]3(C)O[C@H]3[C@H]3OC(=O)C(=C)[C@@H]3CC1)=C\CC[C@@]1(C)O[C@@H]21`, the growth with RPMI-8226 leukemia was -0.781% (active); with OVCAR-8 ovarian it was 32.8%; in the assay with OVCAR-5 ovarian, 94.6%; with OVCAR-4 ovarian it was 47.3%; with SK-OV-3 ovarian, 84.9%; in the assay on IGROV1 ovarian it was 11.5%. Also, the growth in the assay on OVCAR-3 ovarian was -11% (active); in the assay on HS 578T breast, 79.6%; in the assay with NCI/ADR-RES ovarian it was 89.8%; in the assay with T-47D breast it was 19.7%.

Take `Cc1nccc2c3ccc(OCc4cn(-c5ccc(Cl)cc5)nn4)cc3n(CC(C)C)c12`: the growth with RPMI-8226 leukemia is -35.1% (active); in the assay with OVCAR-8 ovarian it was 25.2%; in the assay on OVCAR-5 ovarian it was 44.2%; in the assay on OVCAR-4 ovarian, 30.5%; in the assay on SK-OV-3 ovarian, 24.2%; in the assay on IGROV1 ovarian, 44.4%. The growth with OVCAR-3 ovarian is 35.3%; in the assay with HS 578T breast, 38.8%; in the assay with NCI/ADR-RES ovarian, 14.1%; in the assay on T-47D breast, 14%.

Take `C=C1C(=O)O[C@H]2[C@H]1CC/C(COC(=O)CCCCCCCC(=O)OC/C1=C/CC[C@@]3(C)O[C@H]3[C@H]3OC(=O)C(=C)[C@@H]3CC1)=C\CC[C@@]1(C)O[C@@H]21`: the growth was 3.72% (active) with RPMI-8226 leukemia; 1.92% (active) with OVCAR-8 ovarian; 44.4% with OVCAR-5 ovarian; 26.7% in the assay with OVCAR-4 ovarian; 101% in the assay on SK-OV-3 ovarian; -13.3% (active) in the assay on IGROV1 ovarian. For the same compound, the growth was 2.34% (active) with OVCAR-3 ovarian, 9.65% (active) in the assay with HS 578T breast, 28.6% in the assay on NCI/ADR-RES ovarian and -30.2% (active) with T-47D breast.

For `COc1cc(C)ccc1Oc1nc(Nc2ccc(N3CCOCC3)cc2)ncc1N=Cc1cc(C(F)(F)F)cc(C(F)(F)F)c1`, the growth in the assay with RPMI-8226 leukemia is 69.7%; in the assay on OVCAR-8 ovarian, 63%; in the assay on OVCAR-5 ovarian, 75.7%; with OVCAR-4 ovarian, 71%; with SK-OV-3 ovarian it was 43.3%; with IGROV1 ovarian it was 33.4%. Further, the growth with OVCAR-3 ovarian is 76.5%; in the assay on HS 578T breast it was 61.9%; in the assay with NCI/ADR-RES ovarian, 69.9%; in the assay on T-47D breast it was 57.7%.

Turning to `CS(=O)(=O)O[C@@H]1C(=O)N(c2cc3c4ccccc4ccc3c3ccccc23)[C@H]1c1ccc(F)cn1`, the growth in the assay on RPMI-8226 leukemia was 19.8%; with OVCAR-8 ovarian it was 27.4%; in the assay on OVCAR-5 ovarian it was 58.3%; in the assay on OVCAR-4 ovarian, 66.5%; in the assay with SK-OV-3 ovarian it was 41.7%; with IGROV1 ovarian, 51.7%. Further, the growth with OVCAR-3 ovarian is -12.7% (active); in the assay on HS 578T breast, 7.01% (active); in the assay with NCI/ADR-RES ovarian it was 20.2%; with T-47D breast it was 32.5%.

Consider `NS(=O)(=O)c1ccc(-n2nc(-c3ccccc3)ccc2=O)cc1`, for which the growth is 109% with RPMI-8226 leukemia; 101% in the assay on OVCAR-8 ovarian; 113% in the assay on OVCAR-5 ovarian; 117% with OVCAR-4 ovarian; 99.6% in the assay with SK-OV-3 ovarian; 72.3% in the assay on IGROV1 ovarian. Further, the growth in the assay with OVCAR-3 ovarian was 112%; in the assay on HS 578T breast, 106%; in the assay on NCI/ADR-RES ovarian, 103%; in the assay on T-47D breast it was 93.8%.

With `Cc1cccc(C)c1NCc1nnc(-c2ccc(O)cc2)o1`, the growth is 95.5% with RPMI-8226 leukemia; 107% in the assay on OVCAR-8 ovarian; 95.5% with OVCAR-5 ovarian; 99% in the assay on OVCAR-4 ovarian; 114% with SK-OV-3 ovarian; 99.9% in the assay with IGROV1 ovarian. Moreover, the growth with OVCAR-3 ovarian was 99.4%; with HS 578T breast, -4.35% (active); in the assay with NCI/ADR-RES ovarian it was 96.8%; with T-47D breast, 91.5%.

On to `CCCCc1ccc(N=Nc2ccc(OCC[N+](C)(C)C)cc2)cc1`, for which the growth with RPMI-8226 leukemia is 17.8%; in the assay with OVCAR-8 ovarian it was 26.8%; with OVCAR-5 ovarian it was 76.2%; in the assay on OVCAR-4 ovarian, 71.8%; in the assay on SK-OV-3 ovarian, 74.8%; in the assay on IGROV1 ovarian, 19.2%. Further, the growth with OVCAR-3 ovarian is 30.2%; with HS 578T breast, 72.3%; in the assay with NCI/ADR-RES ovarian, 104%; in the assay with T-47D breast, 88.7%.

Regarding `O=C(/C(=C/c1ccc([N+](=O)[O-])cc1)SCc1ccccc1)c1ccc(Cl)cc1`, the growth in the assay on RPMI-8226 leukemia was -15.8% (active); in the assay on OVCAR-8 ovarian, 76.2%; with OVCAR-5 ovarian, 95.4%; with OVCAR-4 ovarian it was 74.5%; in the assay with SK-OV-3 ovarian, 87.6%; in the assay with IGROV1 ovarian, 57%. In addition, the growth in the assay on OVCAR-3 ovarian was 70.6%; in the assay with HS 578T breast, 75.7%; with NCI/ADR-RES ovarian it was 62%; in the assay with T-47D breast, 47.8%.

On to `Oc1ccccc1-c1nc2c3ccccc3c3ccccc3c2o1`, for which the growth in the assay on RPMI-8226 leukemia is 75.5%; in the assay with OVCAR-8 ovarian, 89%; in the assay with OVCAR-5 ovarian, 114%; with OVCAR-4 ovarian it was 76.4%; in the assay with SK-OV-3 ovarian, 90.4%; with IGROV1 ovarian it was 74.1%. The growth is 97.2% in the assay on OVCAR-3 ovarian, 89.5% in the assay on HS 578T breast, 94.5% in the assay with NCI/ADR-RES ovarian and 78.9% with T-47D breast.

For `O=C(Nc1ccc2ncnc(Nc3ccc(F)c(Cl)c3)c2c1)c1ccccc1`, the growth was 66.9% in the assay on RPMI-8226 leukemia; 79.1% in the assay with OVCAR-8 ovarian; 83.9% in the assay with OVCAR-5 ovarian; -39.8% (active) with OVCAR-4 ovarian; 45.1% in the assay with SK-OV-3 ovarian; 28.5% in the assay with IGROV1 ovarian. For the same compound, the growth is 32.5% in the assay with OVCAR-3 ovarian, 82.8% with HS 578T breast, 65.9% in the assay on NCI/ADR-RES ovarian and 45.3% with T-47D breast.

On to `C/C(=C\c1cnc(C)s1)[C@@H]1C[C@@H]2O[C@@H]2CCC[C@H](C)[C@H](O)[C@@H](C)C(=O)C(C)(C)[C@@H](O)CC(=O)O1`, for which the growth in the assay with RPMI-8226 leukemia is 23.2%; with OVCAR-8 ovarian, 48%; with OVCAR-5 ovarian it was 38.9%; with OVCAR-4 ovarian it was 52.5%; with SK-OV-3 ovarian, 24.4%; in the assay with IGROV1 ovarian, 38.7%. Also, the growth in the assay on OVCAR-3 ovarian was 2.54% (active); in the assay on HS 578T breast it was 39.1%; in the assay on NCI/ADR-RES ovarian it was 6.61% (active); in the assay with T-47D breast it was 33.6%.

For `O=C(Nc1cc(=O)[nH]c(=O)[nH]1)C(Cl)Cl`, the growth in the assay with RPMI-8226 leukemia was 101%; with OVCAR-8 ovarian, 102%; with OVCAR-5 ovarian, 112%; in the assay with OVCAR-4 ovarian, 112%; in the assay with SK-OV-3 ovarian it was 107%; in the assay on IGROV1 ovarian, 108%. In addition, the growth was 113% in the assay on OVCAR-3 ovarian, 95.4% in the assay on HS 578T breast, 111% in the assay with NCI/ADR-RES ovarian and 91.4% with T-47D breast.

For the origin of these results see PubChem BioAssay (NCI).
